Compounds with a hit are over-represented: about 1.8% of the library has one in this group of screens.
TLR4-MyD88 BLA: inhibitors of TLR4-MyD88 association in cells, primary screen, cell-based, HeLa CL3-4, BLA complementation, FRET ratio. AID 861, 2007. 200,000 tested, 0.18% active. inhibition, % at 8.4 µM. HeLa CL3-4 TLR4/MyD88 BLA complementation. Toll-like receptor 4 (Homo sapiens) + Myeloid differentiation primary response protein …; in the data active = inhibition above about 25%;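 note: 0% = vehicle and 100% = reference inhibitor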
Rtt109 Vps75: inhibitors of C. albicans Rtt109/Vps75 HAT, primary screen, biochemical, ThioGlo CoA-SH fluorescence, plate reader | inhibition, % at 34.9 µM | purified Rtt109/Vps75, 4 h | 330,000 tested, 0.16% active | Histone acetyltransferase RTT109 (Candida albicans (strain SC5314 / ATCC MYA-2876)), …;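 active = inhibition of at least 50% in every replicate; inconclusive = best replicate reaches 50% inhibition but some replicates fall short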
m5-HT2A agonist: mouse Htr2a agonists via beta-arrestin recruitment, primary screen, cell-based, luminescence; CHO-K1 mHTR2A beta-arrestin complementation; percent of 30 µM serotonin response; activation, % at 7.6 µM; 360,000 tested, 0.66% active;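 active = activation above a run cutoff, the mean activation of all tested compounds plus 3 SD, cut at about 14% in these data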;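 note: 0% = plate median of compound wells and 100% = 30 µM serotonin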
Target sequence (P35363 whole entry, looked up): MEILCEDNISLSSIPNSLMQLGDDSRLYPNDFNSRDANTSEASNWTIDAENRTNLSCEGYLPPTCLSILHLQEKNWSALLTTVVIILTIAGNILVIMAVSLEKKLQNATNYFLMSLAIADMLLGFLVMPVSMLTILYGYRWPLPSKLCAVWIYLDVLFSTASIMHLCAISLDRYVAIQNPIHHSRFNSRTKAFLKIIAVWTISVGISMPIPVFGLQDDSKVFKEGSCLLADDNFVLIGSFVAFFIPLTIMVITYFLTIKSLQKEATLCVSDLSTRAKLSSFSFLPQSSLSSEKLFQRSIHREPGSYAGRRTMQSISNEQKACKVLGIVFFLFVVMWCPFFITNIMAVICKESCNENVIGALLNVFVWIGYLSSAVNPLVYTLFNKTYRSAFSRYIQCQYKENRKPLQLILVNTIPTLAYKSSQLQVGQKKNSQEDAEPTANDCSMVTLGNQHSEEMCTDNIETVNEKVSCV
NOD2-RIPK2 inh: NOD2-RIPK2 binding disruptors in cells, primary screen, fluorescence, CHO cells, BLA complementation. inhibition, % at 4.98 µM. CCF4 ratio. 360,000 tested, 0.38% active; in the data active = inhibition above about 21%;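 note: 0% = vehicle only and 100% = reference blocker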
LANA-H2B inh: blockers of LANA interaction with H2A/H2B – biochemical, FP readout, HTS, primary screen; Protein LANA1 (Human herpesvirus 8 type P (isolate GK18)), Q9QR71; cell-free LANA-H2A/H2B peptide, fluorescence polarization; AID 2629, 2010; inhibition, % (no concentration beside the values); 320,000 tested, 0.6% active; in the data active = inhibition mostly above about 10%, no sharp cut-off; inactive = mostly below about 6.7%
TLR9-MyD88 block: inhibitors of TLR9-MyD88 association in cells, primary screen, cell-based, CHO, BLA complementation, fluorescence | 340,000 tested, 0.21% active | AID 504734, 2011 | CCF4 FRET ratio | Toll-like receptor 9 (Homo sapiens) + Myeloid differentiation primary response protein … | inhibition, % at 4.98 µM;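 active = inhibition above the mean over all tested compounds plus 3 SD, cut at about 21% in these data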;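 note: 0% = DMSO only wells and 100% = clavulanate BLA inhibitor control wells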
NOD2-RIPK2 conf: NOD2-RIPK2 binding disruptors, retest, confirmation, fluorescence, CHO cells, BLA complementation, triplicate. 1,200 tested, 70% active. AID 624370, 2012. CCF4 FRET. shares compounds with NOD2-RIPK2 inh. inhibition, % at 4.98 µM;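 active = mean inhibition across replicates above a set limit taken from the earlier primary screen, cut at about 21% in these data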;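 note: 0% = DMSO-only wells and the high end = clavulanate BLA-blocked wells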
NOD2 BLA counter: counter-screen for NOD2-RIPK2 interaction inhibitors: BLA reporter; shares compounds with NOD2-RIPK2 inh; CHO BLA reporter, CCF4 FRET ratio, counterscreen; inhibition, % at 4.98 µM; 1,200 tested, 57% active; AID 624371;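 active = mean inhibition above the low-control mean inhibition plus three low-control SD, cut at about 11% in these data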;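 note: 0% = DMSO only wells and 100% = clavulanate high control wells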
* marks the source's active call; other numbers are inactive results; ? = inconclusive; . = no result shown; + = active, no number.

SMILES	TLR4-MyD88 BLA	Rtt109 Vps75	m5-HT2A agonist	NOD2-RIPK2 inh	LANA-H2B inh	TLR9-MyD88 block	NOD2-RIPK2 conf	NOD2 BLA counter
C=C1C(=O)C23CCC4C(C)(C(=O)OC)CCCC4(C)C2CCC1(O)C3 (stereo unspecified)	.	11	-7	79*	.	3	88*	21*
COc1ccc(NC(=O)CC2C(=O)N(c3ccc(OC)cc3)C(=S)N2NC(=O)c2cccc(F)c2)cc1 (stereo unspecified)	-18	-13	-3	22*	-1	7	5	-3
COc1ccc2c(c1)C(C)=CC(C)(C)N2S(=O)(=O)c1ccc(NC(C)=O)cc1	.	1	4	26*	2	-6	14	-4
c1csc(CNc2nc(NCC3CCCCC3)c3sccc3n2)c1	.	.	-6	-8	.	.	.	.
Cc1ccc(SCC(=O)NNC(=O)c2ccccc2)cc1C	.	-6	-6	2	13	3	.	.
O=C(NCc1cccnc1)/C(=C/c1ccc(-c2ccc(Cl)cc2)o1)S(=O)(=O)c1ccccc1	0	7	-7	41*	3	8	36*	-3
O=S(=O)(N/N=C\C=C\c1ccccc1)c1ccc(Br)cc1	4	0	-2	4	-1	5	.	.
CCCCCCCCN1C(=O)[C@H](CC(=O)N2CCSCC2)C[C@@]2(C(=O)OCC)CCCC=C12	.	.	9	0	.	.	.	.
CC1=C(C(=O)N(C(C)C)C(C)C)CC(CC(=O)NCc2ccco2)C(=O)N1Cc1ccccc1 (stereo unspecified)	.	.	-3	-3	.	.	.	.
COc1ccc(-c2cc(-c3cccs3)nc3sc(C#N)c(N)c23)cc1	17	-7	7	45*	1	13	51*	69*
O=C(Nc1ccc2c(c1)OCCO2)C(c1ccc(C(F)(F)F)cc1)n1c(=O)c(-c2cc3ccccc3[nH]2)nc2ccccc21 (stereo unspecified)	.	.	0	48*	.	.	44*	66*
Cc1nn(-c2ccccc2)c(N)c1N=Nc1cccnc1	-4	3	1	5	0	-6	.	.
COc1ccccc1NS(=O)(=O)c1c(C)[nH]c(C)c1C(=O)N1CCCC1	.	-1	14	36*	-5	-9	-5	-7
O=C1C(=C(c2ccccc2)N2CCOCC2)Cc2ccccc21	.	.	-6	84*	.	15	85*	6
Cc1ccc(-c2cc(C(F)F)nc(S(C)(=O)=O)n2)cc1	4	-6	-1	23*	-11	15	18	-2
O=c1oc2cc(O)ccc2cc1-c1nc2ccccc2o1	.	.	-2	57*	.	.	54*	68*
Cc1cc2nc(-c3nnnn3Cc3ccccc3)c(=O)[nH]c2cc1C	.	.	-1	23*	.	.	13	15*
COc1ccc(/C=C2\CN(Cc3ccccc3)C/C(=C\c3ccc(OC)c(O)c3)C2=O)cc1O	.	15	-4	26*	5	10	27*	5
COc1ccc(Cl)cc1NC(=S)Nc1cccnc1	6	1	3	-3	-4	-7	.	.
Cc1c(NC(=O)c2cc(-c3ccco3)on2)c(=O)n(-c2ccccc2)n1C	-14	5	2	-5	-3	2	.	.
O=[N+]([O-])c1ccccc1Oc1ccc(S(=O)(=O)N2CCOCC2)cc1	.	-11	-4	-2	-4	-1	.	.
COc1ccccc1NS(=O)(=O)c1cccc(NC(=O)C2CC2)c1	.	-1	2	2	-1	5	.	.
COc1ccc(-c2nnc3n2CCCCC3)cc1OC	.	16	-4	5	5	-18	.	.
Cc1ccc(NC(=O)CSCC(=O)Nc2ccccc2N2CCCC2)cc1	.	-2	-5	-8	-4	-10	.	.
O=C1C=CC(=O)N1c1ccc2c(c1)Cc1cc(F)ccc1-2	.	3	-1	23*	.	4	64*	16*
SMILES	TLR4-MyD88 BLA	Rtt109 Vps75	m5-HT2A agonist	NOD2-RIPK2 inh	LANA-H2B inh	TLR9-MyD88 block	NOD2-RIPK2 conf	NOD2 BLA counter
Cc1ccc(C2C=C(c3ccccc3OC(F)F)Nc3ncnn32)cc1 (stereo unspecified)	17	-424	-2	30*	-3	16	27*	31*
CC1=NNC(=O)/C1=C\c1cn(-c2ccccc2)nc1-c1ccccc1	7	2	4	54*	10	3	60*	5
O=C(Nc1cccc(O)c1)c1cc2nc(-c3ccccc3)cc(-c3ccccc3)n2n1	-9	11	-1	22*	-1	7	8	11*
CN(C)CCNC(=O)C(c1ccccc1)c1ccccc1	.	6	0	8	2	-3	.	.
CCOC(=O)C1=CC[C@@H](c2ccccc2)N(S(=O)(=O)c2ccc(C)cc2)[C@H]1C#N	.	.	5	44*	.	.	16	-2
O=C(Nc1ccc2c(c1)OCCO2)C(c1ccccc1F)n1c(=O)c(-c2cc3ccccc3[nH]2)nc2ccccc21 (stereo unspecified)	.	.	-5	49*	.	.	45*	67*
COc1cc(C2CC(=O)C3=C(C2)Nc2ncnn2C3c2cccs2)cc(OC)c1OC (stereo unspecified)	.	.	6	-12	3	.	.	.
CCC(C)Sc1cccc(-c2nc3cnccn3c2NC2CCCCC2)c1 (stereo unspecified)	.	-16	-2	34*	.	22*	28*	42*
COc1cccc(N2CCN(S(=O)(=O)c3c(C)[nH]c(C)c3C(=O)N3CCCC3)CC2)c1	.	1	-2	23*	4	-5	1	-3
C[C@H]1COc2cccc(N3CCSCC3)c2S(=O)(=O)N1	.	.	0	-7	.	.	.	.
Cc1cccc(C)c1NS(=O)(=O)c1ccc(-c2cnc(C3CC3)o2)cc1	.	26	-1	23*	.	-2	10	-4
CCOC(=O)c1c(CN2CCNCC2)nc2ccc(Cl)cc2c1-c1ccccc1	.	-5	-10	21*	.	-7	19	-3
C[C@H](CO)N1C[C@H](C)[C@@H](CN(C)S(=O)(=O)c2ccccc2)Oc2c(NC(=O)NC3CCCCC3)cccc2C1=O	.	14	4	0	-6	-4	.	.
